# Experimental data reported in publication PMC7862700, “An all-to-all approach to the identification of sequence-specific readers for epigenetic DNA modifications on cytosine”.
# Experiments:
# Assay in all cases: DAPPL (digital affinity profiling via proximity ligation, sequencing); 10 mM Tris-HCl pH 7.5, 50 mM NaCl, 1 mM DTT, 4% glycerol, room temperature, 30 min; GST-TFs on glutathione beads, 16-mer random dsDNA library, 0.1% formaldehyde crosslink after washing; high values mean tight binding
# FLI1 = molecular target: T1, FLI1 (Homo sapiens, UniProt Q01543 1-452); details: protein: recombinant; tags: N-terminal GST; dsDNA, one strand shown
# T1 sequence: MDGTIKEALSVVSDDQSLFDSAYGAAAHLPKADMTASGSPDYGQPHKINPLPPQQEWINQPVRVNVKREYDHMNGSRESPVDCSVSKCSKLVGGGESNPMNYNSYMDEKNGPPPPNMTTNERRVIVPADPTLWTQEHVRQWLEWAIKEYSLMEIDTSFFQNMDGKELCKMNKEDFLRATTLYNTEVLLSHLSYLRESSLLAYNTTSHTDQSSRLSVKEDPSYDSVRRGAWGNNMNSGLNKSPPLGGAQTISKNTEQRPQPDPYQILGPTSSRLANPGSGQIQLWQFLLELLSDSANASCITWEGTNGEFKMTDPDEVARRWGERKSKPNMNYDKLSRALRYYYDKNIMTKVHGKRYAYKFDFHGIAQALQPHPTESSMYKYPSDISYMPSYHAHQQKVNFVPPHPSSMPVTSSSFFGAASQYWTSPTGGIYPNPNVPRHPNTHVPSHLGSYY
# Outline: (§1)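 A tag-only sample was pooled with DNA-barcoded human transcription factors that had been expressed in yeast as GST fusions and captured on glutathione beads. The pools were incubated for 30 min at room temperature with 200 nmole of a random double-stranded 16-mer DNA library in Tris/NaCl/DTT/glycerol buffer, then washed, crosslinked with 0.1% formaldehyde, proximity-ligated (BsaI/T4 ligase, 1 h, 37 °C), PCR-amplified and sequenced on an Illumina NextSeq500. Binding signal is each hexamer's read frequency for a factor divided by its frequency for the tag-only sample.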
# ELK1 = molecular target: T2, ELK1 (Homo sapiens, UniProt P19419 1-428); details: protein: recombinant; tags: N-terminal GST; dsDNA, one strand shown
# T2 sequence: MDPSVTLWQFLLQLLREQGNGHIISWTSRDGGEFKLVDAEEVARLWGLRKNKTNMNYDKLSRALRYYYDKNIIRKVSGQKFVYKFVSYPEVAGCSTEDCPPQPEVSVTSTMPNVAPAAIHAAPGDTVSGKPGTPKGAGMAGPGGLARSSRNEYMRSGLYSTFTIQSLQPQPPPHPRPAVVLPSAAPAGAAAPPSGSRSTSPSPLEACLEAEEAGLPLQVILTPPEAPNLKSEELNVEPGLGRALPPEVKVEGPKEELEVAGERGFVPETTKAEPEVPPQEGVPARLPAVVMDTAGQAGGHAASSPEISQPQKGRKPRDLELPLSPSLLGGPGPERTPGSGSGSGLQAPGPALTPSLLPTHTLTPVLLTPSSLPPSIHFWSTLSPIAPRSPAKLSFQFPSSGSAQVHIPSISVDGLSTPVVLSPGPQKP
# Outline: as §1
# GABPA = molecular target: T3, GABPA (Homo sapiens, UniProt Q06546 1-454); details: protein: recombinant; tags: N-terminal GST; dsDNA, one strand shown
# T3 sequence: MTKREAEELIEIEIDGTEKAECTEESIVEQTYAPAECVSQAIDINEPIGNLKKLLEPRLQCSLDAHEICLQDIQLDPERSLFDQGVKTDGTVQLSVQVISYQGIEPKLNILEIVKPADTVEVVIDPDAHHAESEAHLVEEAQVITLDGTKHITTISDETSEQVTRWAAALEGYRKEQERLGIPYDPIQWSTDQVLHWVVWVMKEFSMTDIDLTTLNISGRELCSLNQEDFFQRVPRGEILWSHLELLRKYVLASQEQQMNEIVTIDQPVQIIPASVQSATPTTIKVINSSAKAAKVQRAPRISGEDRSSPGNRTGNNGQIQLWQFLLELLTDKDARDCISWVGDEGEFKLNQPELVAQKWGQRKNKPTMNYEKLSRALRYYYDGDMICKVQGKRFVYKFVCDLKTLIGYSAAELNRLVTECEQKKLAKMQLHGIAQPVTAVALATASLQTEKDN
# Outline: as §1
# ERG = molecular target: T4, ERG (Homo sapiens, UniProt P11308 1-479); details: protein: recombinant; tags: N-terminal GST; dsDNA, one strand shown
# T4 sequence: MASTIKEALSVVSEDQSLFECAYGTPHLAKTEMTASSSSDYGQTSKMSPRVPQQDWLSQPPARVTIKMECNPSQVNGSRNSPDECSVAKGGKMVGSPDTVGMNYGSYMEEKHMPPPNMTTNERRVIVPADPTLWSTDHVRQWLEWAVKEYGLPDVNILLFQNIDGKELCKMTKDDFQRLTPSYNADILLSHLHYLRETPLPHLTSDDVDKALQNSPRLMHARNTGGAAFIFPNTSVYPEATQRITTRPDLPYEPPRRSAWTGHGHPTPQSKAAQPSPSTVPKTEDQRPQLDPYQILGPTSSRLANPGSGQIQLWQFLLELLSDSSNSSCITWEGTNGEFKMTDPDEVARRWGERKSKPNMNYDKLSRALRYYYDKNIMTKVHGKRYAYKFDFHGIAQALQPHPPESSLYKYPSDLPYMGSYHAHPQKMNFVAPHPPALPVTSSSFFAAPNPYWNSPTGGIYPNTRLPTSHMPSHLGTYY
# Outline: as §1
# ELF1 = ELF1 (Homo sapiens, UniProt P32519 1-619); details: protein: recombinant; tags: N-terminal GST; dsDNA, one strand shown
# ELF1, sequence (P32519 whole entry): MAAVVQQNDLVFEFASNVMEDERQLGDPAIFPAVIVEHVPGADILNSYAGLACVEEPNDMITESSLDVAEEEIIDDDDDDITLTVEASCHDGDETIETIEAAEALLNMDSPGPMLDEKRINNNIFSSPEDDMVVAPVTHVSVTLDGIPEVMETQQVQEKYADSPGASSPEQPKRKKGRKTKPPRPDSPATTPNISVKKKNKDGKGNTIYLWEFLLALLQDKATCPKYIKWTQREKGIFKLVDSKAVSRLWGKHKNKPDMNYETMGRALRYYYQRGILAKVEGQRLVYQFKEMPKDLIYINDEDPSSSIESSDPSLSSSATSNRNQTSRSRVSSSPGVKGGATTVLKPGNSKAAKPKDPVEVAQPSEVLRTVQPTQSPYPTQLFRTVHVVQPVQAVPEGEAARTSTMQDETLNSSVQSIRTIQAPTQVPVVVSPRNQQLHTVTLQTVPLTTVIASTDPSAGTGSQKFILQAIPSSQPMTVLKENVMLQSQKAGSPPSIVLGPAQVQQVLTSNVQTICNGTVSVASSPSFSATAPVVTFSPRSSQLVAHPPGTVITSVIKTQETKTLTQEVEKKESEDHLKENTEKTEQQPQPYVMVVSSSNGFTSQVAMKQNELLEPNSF
# Outline: as §1
# EHF = molecular target: T5, EHF (Homo sapiens, UniProt Q9NZC4 1-300); details: protein: recombinant; tags: N-terminal GST; dsDNA, one strand shown
# T5 sequence: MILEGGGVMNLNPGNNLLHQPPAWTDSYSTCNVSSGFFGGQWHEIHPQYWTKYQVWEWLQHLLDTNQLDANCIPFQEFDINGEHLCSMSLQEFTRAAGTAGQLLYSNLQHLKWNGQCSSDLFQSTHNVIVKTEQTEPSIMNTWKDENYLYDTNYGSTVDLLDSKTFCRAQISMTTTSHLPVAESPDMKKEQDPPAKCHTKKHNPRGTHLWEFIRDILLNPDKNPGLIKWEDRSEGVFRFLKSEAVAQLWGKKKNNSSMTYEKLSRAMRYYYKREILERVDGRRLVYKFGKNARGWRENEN
# Outline: as §1
# SPI1 = SPI1 (Homo sapiens, UniProt P17947 1-270); details: protein: recombinant; tags: N-terminal GST; dsDNA, one strand shown
# Outline: as §1
# SPIB = SPIB (Homo sapiens, UniProt Q01892 1-262); details: protein: recombinant; tags: N-terminal GST; dsDNA, one strand shown
# SPIB, sequence (Q01892 whole entry): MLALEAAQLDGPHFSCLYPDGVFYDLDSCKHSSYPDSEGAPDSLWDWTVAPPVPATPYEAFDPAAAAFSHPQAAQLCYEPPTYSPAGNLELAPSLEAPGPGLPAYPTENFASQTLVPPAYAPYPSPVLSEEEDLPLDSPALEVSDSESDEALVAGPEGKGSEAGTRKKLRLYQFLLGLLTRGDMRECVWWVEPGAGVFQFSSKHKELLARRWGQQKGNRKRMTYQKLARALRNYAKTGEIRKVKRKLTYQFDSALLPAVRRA
# Outline: as §1
# ELK3 = molecular target: T6, ELK3 (Homo sapiens, UniProt P41970 1-407); details: protein: recombinant; tags: N-terminal GST; dsDNA, one strand shown
# T6 sequence: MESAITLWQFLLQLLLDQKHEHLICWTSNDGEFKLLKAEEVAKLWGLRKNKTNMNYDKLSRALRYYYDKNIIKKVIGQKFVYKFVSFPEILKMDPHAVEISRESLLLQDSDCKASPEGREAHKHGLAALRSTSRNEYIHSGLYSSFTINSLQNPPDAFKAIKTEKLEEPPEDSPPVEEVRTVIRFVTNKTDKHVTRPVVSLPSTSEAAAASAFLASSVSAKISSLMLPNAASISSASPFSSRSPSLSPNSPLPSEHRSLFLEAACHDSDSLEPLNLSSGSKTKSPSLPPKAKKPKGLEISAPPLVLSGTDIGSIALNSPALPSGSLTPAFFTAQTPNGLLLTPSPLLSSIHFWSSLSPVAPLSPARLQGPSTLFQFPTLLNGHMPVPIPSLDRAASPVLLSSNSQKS
# Outline: as §1
# FEV = molecular target: T7, FEV (Homo sapiens, UniProt Q99581 1-238); details: protein: recombinant; tags: N-terminal GST; dsDNA, one strand shown
# T7 sequence: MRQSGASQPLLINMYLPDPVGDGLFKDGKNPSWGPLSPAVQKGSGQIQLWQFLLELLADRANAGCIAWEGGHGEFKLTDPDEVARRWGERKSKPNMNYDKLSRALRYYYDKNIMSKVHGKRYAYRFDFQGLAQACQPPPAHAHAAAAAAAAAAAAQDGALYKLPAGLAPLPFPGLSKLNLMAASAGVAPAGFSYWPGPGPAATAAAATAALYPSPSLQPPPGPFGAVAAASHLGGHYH
# Outline: as §1
# ETV5 = ETV5 (Homo sapiens, UniProt P41161 1-510); details: protein: recombinant; tags: N-terminal GST; dsDNA, one strand shown
# ETV5, sequence (P41161 whole entry): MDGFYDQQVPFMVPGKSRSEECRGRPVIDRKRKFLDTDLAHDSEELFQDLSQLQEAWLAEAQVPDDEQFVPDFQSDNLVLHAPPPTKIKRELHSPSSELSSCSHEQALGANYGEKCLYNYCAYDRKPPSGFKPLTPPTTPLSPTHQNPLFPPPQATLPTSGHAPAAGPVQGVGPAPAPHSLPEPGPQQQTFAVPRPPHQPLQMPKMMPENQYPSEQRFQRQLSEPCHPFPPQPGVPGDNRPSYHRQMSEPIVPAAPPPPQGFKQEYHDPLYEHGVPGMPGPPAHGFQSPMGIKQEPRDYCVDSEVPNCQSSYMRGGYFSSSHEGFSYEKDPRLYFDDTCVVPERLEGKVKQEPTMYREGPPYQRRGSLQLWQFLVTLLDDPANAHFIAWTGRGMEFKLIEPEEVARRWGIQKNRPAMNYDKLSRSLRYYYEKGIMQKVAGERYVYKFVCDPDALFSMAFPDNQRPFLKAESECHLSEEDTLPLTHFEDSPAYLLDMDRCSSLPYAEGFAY
# Outline: as §1
# HSF1 = HSF1 (Homo sapiens, UniProt Q00613 1-529); details: protein: recombinant; tags: N-terminal GST; chain copies: 3; dsDNA, one strand shown
# HSF1, sequence (Q00613 whole entry): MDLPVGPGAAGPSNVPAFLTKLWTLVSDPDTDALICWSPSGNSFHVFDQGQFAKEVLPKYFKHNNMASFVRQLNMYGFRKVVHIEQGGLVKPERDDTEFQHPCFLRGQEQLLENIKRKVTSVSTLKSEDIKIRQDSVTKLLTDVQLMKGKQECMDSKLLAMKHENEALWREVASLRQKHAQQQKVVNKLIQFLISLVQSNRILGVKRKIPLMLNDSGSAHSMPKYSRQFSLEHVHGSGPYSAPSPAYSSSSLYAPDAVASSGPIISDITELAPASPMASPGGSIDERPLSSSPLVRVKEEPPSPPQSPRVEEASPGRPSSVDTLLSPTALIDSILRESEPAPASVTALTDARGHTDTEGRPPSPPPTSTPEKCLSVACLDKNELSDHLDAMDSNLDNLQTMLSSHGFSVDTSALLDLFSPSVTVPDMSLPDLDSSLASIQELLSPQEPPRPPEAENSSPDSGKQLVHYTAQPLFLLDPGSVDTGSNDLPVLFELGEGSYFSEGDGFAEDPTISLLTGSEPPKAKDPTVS
# Outline: as §1
# SPIC = molecular target: T8, SPIC (Homo sapiens, UniProt Q8N5J4 1-248); details: protein: recombinant; tags: N-terminal GST; dsDNA, one strand shown
# T8 sequence: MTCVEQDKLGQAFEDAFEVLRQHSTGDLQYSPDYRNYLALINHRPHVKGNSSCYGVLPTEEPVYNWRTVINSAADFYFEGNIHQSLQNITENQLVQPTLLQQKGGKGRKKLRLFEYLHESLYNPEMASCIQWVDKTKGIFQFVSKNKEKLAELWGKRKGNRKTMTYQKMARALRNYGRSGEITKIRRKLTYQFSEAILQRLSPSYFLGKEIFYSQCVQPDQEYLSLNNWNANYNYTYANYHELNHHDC
# Outline: as §1
# ELF4 = ELF4 (Homo sapiens, UniProt Q99607 1-663); details: protein: recombinant; tags: N-terminal GST; dsDNA, one strand shown
# ELF4, sequence (Q99607 whole entry): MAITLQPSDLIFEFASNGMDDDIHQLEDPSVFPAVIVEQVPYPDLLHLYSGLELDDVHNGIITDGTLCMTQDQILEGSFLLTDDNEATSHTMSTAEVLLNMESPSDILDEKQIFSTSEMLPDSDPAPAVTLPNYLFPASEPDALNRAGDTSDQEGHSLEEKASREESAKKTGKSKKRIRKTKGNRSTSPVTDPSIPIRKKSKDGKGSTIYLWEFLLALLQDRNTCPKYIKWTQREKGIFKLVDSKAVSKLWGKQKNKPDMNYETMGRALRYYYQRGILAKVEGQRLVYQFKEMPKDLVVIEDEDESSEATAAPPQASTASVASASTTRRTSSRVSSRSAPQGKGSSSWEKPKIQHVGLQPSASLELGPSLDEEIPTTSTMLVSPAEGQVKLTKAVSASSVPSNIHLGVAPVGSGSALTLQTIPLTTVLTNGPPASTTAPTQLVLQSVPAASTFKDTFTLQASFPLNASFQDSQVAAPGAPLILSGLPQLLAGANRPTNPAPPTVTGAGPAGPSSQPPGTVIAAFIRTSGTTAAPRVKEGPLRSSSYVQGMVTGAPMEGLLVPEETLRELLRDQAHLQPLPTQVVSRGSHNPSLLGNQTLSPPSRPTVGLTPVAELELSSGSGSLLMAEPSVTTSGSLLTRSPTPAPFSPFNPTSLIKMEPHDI
# Outline: as §1
# ETV2 = molecular target: T9, ETV2 (Homo sapiens, UniProt O00321 1-342); details: protein: recombinant; tags: N-terminal GST; dsDNA, one strand shown
# T9 sequence: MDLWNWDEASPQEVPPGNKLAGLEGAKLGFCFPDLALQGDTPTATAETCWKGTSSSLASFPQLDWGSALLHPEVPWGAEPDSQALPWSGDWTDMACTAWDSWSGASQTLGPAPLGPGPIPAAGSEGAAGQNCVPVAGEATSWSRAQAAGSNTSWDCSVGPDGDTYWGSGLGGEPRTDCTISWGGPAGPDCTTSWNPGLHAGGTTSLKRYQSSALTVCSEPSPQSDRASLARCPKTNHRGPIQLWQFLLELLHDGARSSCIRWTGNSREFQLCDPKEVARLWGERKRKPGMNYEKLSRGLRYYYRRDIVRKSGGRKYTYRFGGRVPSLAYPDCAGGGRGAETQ
# Outline: as §1
# ELF3 = molecular target: T10, ELF3 (Homo sapiens, UniProt P78545 1-371); details: protein: recombinant; tags: N-terminal GST; dsDNA, one strand shown
# T10 sequence: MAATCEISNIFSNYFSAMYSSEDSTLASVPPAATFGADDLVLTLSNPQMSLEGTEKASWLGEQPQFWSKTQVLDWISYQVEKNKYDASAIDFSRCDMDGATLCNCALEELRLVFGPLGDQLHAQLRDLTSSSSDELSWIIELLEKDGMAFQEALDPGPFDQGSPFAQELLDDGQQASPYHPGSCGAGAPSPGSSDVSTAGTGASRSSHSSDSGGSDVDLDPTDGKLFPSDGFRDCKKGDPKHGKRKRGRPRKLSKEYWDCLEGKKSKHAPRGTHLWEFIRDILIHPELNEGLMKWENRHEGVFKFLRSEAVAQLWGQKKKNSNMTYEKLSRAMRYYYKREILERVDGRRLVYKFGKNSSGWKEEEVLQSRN
# Outline: as §1
# ETV1 = ETV1 (Homo sapiens, UniProt P50549 1-477); details: protein: recombinant; tags: N-terminal GST; dsDNA, one strand shown
# ETV1, sequence (P50549 whole entry): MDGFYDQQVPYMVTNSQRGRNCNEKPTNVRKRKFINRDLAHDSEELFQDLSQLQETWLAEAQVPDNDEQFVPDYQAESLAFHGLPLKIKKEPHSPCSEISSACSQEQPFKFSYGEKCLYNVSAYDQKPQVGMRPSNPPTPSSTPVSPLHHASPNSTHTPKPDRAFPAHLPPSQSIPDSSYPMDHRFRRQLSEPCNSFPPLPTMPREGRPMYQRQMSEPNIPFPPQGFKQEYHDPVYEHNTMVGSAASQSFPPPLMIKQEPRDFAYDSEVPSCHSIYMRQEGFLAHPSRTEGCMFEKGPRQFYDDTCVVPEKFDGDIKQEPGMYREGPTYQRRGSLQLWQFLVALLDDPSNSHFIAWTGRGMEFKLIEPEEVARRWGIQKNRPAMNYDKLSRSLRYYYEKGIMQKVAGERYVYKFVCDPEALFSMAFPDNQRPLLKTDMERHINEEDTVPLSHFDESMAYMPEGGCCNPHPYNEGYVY
# Outline: as §1
# CRX = CRX (Homo sapiens, UniProt O43186 1-299); details: protein: recombinant; tags: N-terminal GST; dsDNA, one strand shown
# CRX, sequence (O43186 whole entry): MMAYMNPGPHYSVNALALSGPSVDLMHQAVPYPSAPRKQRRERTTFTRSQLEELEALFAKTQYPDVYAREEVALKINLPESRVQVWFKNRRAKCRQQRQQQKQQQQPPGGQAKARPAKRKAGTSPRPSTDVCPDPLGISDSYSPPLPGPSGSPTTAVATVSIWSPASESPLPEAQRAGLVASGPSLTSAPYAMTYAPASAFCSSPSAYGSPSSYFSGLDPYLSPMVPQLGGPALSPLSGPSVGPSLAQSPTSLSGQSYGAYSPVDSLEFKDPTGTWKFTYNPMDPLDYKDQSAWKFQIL
# Outline: as §1
sequence,measurement,setting,value
CTATGA,binding signal,FLI1,"1.03 fold enrichment (6-mer frequency, TF over GST control)"
same,binding signal,ELK1,"1.13 fold enrichment (6-mer frequency, TF over GST control)"
same,binding signal,GABPA,"1.18 fold enrichment (6-mer frequency, TF over GST control)"
same,binding signal,ERG,"1.06 fold enrichment (6-mer frequency, TF over GST control)"
same,binding signal,ELF1,"1.16 fold enrichment (6-mer frequency, TF over GST control)"
same,binding signal,EHF,"1.14 fold enrichment (6-mer frequency, TF over GST control)"
same,binding signal,SPI1,"1.03 fold enrichment (6-mer frequency, TF over GST control)"
same,binding signal,SPIB,"1.13 fold enrichment (6-mer frequency, TF over GST control)"
same,binding signal,ELK3,"1.01 fold enrichment (6-mer frequency, TF over GST control)"
same,binding signal,FEV,"1.08 fold enrichment (6-mer frequency, TF over GST control)"
same,binding signal,ETV5,"1.07 fold enrichment (6-mer frequency, TF over GST control)"
same,binding signal,HSF1,"1.04 fold enrichment (6-mer frequency, TF over GST control)"
same,binding signal,SPIC,"1.17 fold enrichment (6-mer frequency, TF over GST control)"
same,binding signal,ELF4,"1.1 fold enrichment (6-mer frequency, TF over GST control)"
same,binding signal,ETV2,"1.19 fold enrichment (6-mer frequency, TF over GST control)"
same,binding signal,ELF3,"1.15 fold enrichment (6-mer frequency, TF over GST control)"
same,binding signal,ETV1,"1.02 fold enrichment (6-mer frequency, TF over GST control)"
ACGATC,binding signal,FLI1,"1.05 fold enrichment (6-mer frequency, TF over GST control)"
same,binding signal,GABPA,"1.17 fold enrichment (6-mer frequency, TF over GST control)"
same,binding signal,ERG,"1.03 fold enrichment (6-mer frequency, TF over GST control)"
same,binding signal,ELF1,"1.09 fold enrichment (6-mer frequency, TF over GST control)"
same,binding signal,SPIB,"1.08 fold enrichment (6-mer frequency, TF over GST control)"
same,binding signal,ELK3,"1.1 fold enrichment (6-mer frequency, TF over GST control)"
same,binding signal,FEV,"1.07 fold enrichment (6-mer frequency, TF over GST control)"
same,binding signal,ETV5,"1.06 fold enrichment (6-mer frequency, TF over GST control)"
same,binding signal,HSF1,"1.15 fold enrichment (6-mer frequency, TF over GST control)"
same,binding signal,SPIC,"1.02 fold enrichment (6-mer frequency, TF over GST control)"
same,binding signal,ELF4,"1.08 fold enrichment (6-mer frequency, TF over GST control)"
same,binding signal,ETV2,"1.09 fold enrichment (6-mer frequency, TF over GST control)"
same,binding signal,ELF3,"1.04 fold enrichment (6-mer frequency, TF over GST control)"
same,binding signal,CRX,"1.14 fold enrichment (6-mer frequency, TF over GST control)"
same,binding signal,ETV1,"1.05 fold enrichment (6-mer frequency, TF over GST control)"
